# PubChem BioAssay AID743465 (Broad Institute, 2014)
# Some of the results follow. Results filed as inconclusive are left out. Active and inactive are the calls of the source.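 Rule for the calls: active = compounds lowering PCK1 expression whose fitted half-maximal concentration is at most twice the top tested dose; inconclusive = flat fit with moderate opposite-direction effect, or poor fit; inactive = the rest.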
# Assay: suppression of PCK1 mRNA in primary hepatocytes, dose response, PGC-1a acetylation activator project, cell-based, primary mouse hepatocytes, RT-qPCR, cherry-pick (AID 743465);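 note: values are delta delta Ct of PCK1 relative to GAPDH; higher delta delta Ct means lower PCK1 expression so positive values indicate hits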
# Details: forskolin-stimulated; series mostly up to 26 µM
row,SMILES,outcome
1,CCOC(=O)c1c(NC(=O)CSc2cn(CC)c3ccccc23)sc2c1CCC2,inactive
2,Cc1cc(C(=O)NNS(=O)(=O)c2ccccc2C(F)(F)F)nn1C(C)(C)C,inactive
3,COc1ccc(Nc2nnc(C)c3ccccc23)cc1,inactive
4,Cc1ccc(S(=O)(=O)Nc2ccc3c(c2)C(=O)N([C@@H](C)CO)C[C@@H](C)[C@H](CN(C)C(=O)Nc2cccc4ccccc24)OCCCC[C@H](C)O3)cc1,inactive
5,Cc1ccc(OCC(=O)NCCCNC(=O)c2cccnc2)cc1C,inactive
6,O=C(NCCC1CCCCN1S(=O)(=O)c1cccs1)C(=O)Nc1ccc(F)cc1F (centres undefined),inactive
7,CC(C)CCNc1nc(N2CCCC2)c2c(c1C#N)CCN(C)C2,inactive
8,Cc1cc(C)c2c(-n3cccc3)c(C(=O)NNS(=O)(=O)c3ccc(F)cc3)sc2n1,inactive
9,CCOc1ccccc1CN1CCN(C2CCC2)CC1CCO (centres undefined),inactive
10,COc1ccc(-n2nnnc2CNC(=O)c2ccc3ccccc3c2)cc1,inactive
11,CCCCC(=O)Nc1ccc(C(=O)NCCCn2ccnc2)cc1,inactive
12,CCC(C)(C)n1nnnc1C(c1ccccc1OC)N1CCSCC1 (centres undefined),inactive
13,O=C(NCc1ccccc1)C(c1ccccc1)N(C(=O)c1csnn1)c1ccc(F)cc1 (centres undefined),inactive
14,CCOC(=O)c1c(-c2ccc(C)cc2C)csc1NC(=O)CSc1nnnn1C,inactive
